Over roughly 33,000 sequences, “E-score (-0.5 to 0.5)” has its median near -8e-05; the highest 2% begin near 0.23. The sample as a whole holds a higher share of the highest values than the screen did.
The sequences below were run against T1, Nrg2 (UniProt P38082) (assay: PBM E-score (8-mer binding enrichment) (E-score (-0.5 to 0.5)); higher = stronger / more preferred TF binding). Conditions: protein concentration: 100 nM; construct: GST-full length.
T1 sequence: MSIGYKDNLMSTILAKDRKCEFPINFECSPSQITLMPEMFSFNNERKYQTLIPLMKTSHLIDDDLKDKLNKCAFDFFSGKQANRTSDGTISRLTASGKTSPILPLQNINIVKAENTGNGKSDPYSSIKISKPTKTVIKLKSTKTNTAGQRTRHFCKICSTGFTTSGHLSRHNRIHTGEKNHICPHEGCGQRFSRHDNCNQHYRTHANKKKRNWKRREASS
Method: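 Universal 'all 10-mer' protein binding microarrays (Agilent AMADID 015681) probed with GST-tagged S. cerevisiae TFs (full-length or DBD) made by in vitro transcription/translation (PURExpress), about 100-200 nM. Bound TF was detected with fluorescent anti-GST. Each ungapped 8-mer (which stands for itself and its reverse complement) is scored by the PBM enrichment score (E-score), a modified Wilcoxon-Mann-Whitney statistic from -0.5 to +0.5, computed with the Universal PBM Analysis Suite. Scale: above 0.35 generally sequence-specific binding.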

Q: How did the “PBM E-score” value turn out when ACGCTAGG was run?
A: -0.266

Q: How did the “PBM E-score” value turn out when ACAGTGGT was run?
A: 0.0526

Q: With TATGTTAA as the sequence, how does the “PBM E-score” value read?
A: -0.127

Q: Which “PBM E-score” value does the source give for ATCTGCGC here?
A: 0.0656

Q: How did the “PBM E-score” value turn out when CGCGTTTA was run?
A: 0.0535

Q: With ATTAAAAC as the sequence, how does the “PBM E-score” value read?
A: 0.241

Q: GATTCAAC was tested. Which “PBM E-score” value did it give?
A: 0.00265

Q: TAACTGCA was tested. Which “PBM E-score” value did it give?
A: 0.157

Q: With GACCCTCC as the sequence, how does the “PBM E-score” value read?
A: 0.16

Q: With ACCGCATA as the sequence, how does the “PBM E-score” value read?
A: 0.0956

Q: How did the “PBM E-score” value turn out when ACTAGTGG was run?
A: 0.123

Q: AAAAGTCG was tested. Which “PBM E-score” value did it give?
A: 0.0204

Q: How did the “PBM E-score” value turn out when AAGATAGC was run?
A: 0.0443

Q: With TGGTGAAA as the sequence, how does the “PBM E-score” value read?
A: -0.0676

Q: Which “PBM E-score” value does the source give for CACAAGAA here?
A: 0.245

Q: With TCTTTGAA as the sequence, how does the “PBM E-score” value read?
A: -0.105

Q: Which “PBM E-score” value does the source give for CAGAGCGC here?
A: -0.213

Q: Which “PBM E-score” value does the source give for ATTTCTCA here?
A: 0.0394

Q: For CGCGAACA, which “PBM E-score” value is on record?
A: 0.264

Q: How did the “PBM E-score” value turn out when ACTAAATG was run?
A: -0.0439

Q: AACCTCTA was tested. Which “PBM E-score” value did it give?
A: -0.1

Q: Which “PBM E-score” value does the source give for ACCTACAT here?
A: 0.00858

Q: With ATTGCAAT as the sequence, how does the “PBM E-score” value read?
A: 0.243

Q: GCGCACGC was tested. Which “PBM E-score” value did it give?
A: -0.0951

Q: With CAAAACCA as the sequence, how does the “PBM E-score” value read?
A: 0.249

Q: CCGCTGCG was tested. Which “PBM E-score” value did it give?
A: -0.14

Q: For GCAACATA, which “PBM E-score” value is on record?
A: 0.0428

Q: How did the “PBM E-score” value turn out when ATTCCACA was run?
A: 0.243

Q: With CAACAGGA as the sequence, how does the “PBM E-score” value read?
A: -0.152

Q: TTAATAAA was tested. Which “PBM E-score” value did it give?
A: 0.201

Q: Which “PBM E-score” value does the source give for CCGGCGAA here?
A: 0.0927

Q: With TATCCGAA as the sequence, how does the “PBM E-score” value read?
A: -0.0137

Q: How did the “PBM E-score” value turn out when GGTTCAAA was run?
A: 0.0475

Q: With GGACAATA as the sequence, how does the “PBM E-score” value read?
A: 0.239

Q: How did the “PBM E-score” value turn out when ACCCTGGC was run?
A: 0.338

Q: With CCGTCCGA as the sequence, how does the “PBM E-score” value read?
A: -0.257

Q: For AAGGGTAC, which “PBM E-score” value is on record?
A: 0.165

Q: How did the “PBM E-score” value turn out when ACCCTTGA was run?
A: 0.242

Q: Which “PBM E-score” value does the source give for AGGGAATA here?
A: 0.245

Q: How did the “PBM E-score” value turn out when GAGAAAGC was run?
A: 0.0912

Q: For ATCCCGCC, which “PBM E-score” value is on record?
A: 0.0743

Q: Which “PBM E-score” value does the source give for CAGGGATA here?
A: 0.286

Q: How did the “PBM E-score” value turn out when CCGCGATA was run?
A: 0.117

Q: Which “PBM E-score” value does the source give for ACTGTGGA here?
A: -0.109

Q: How did the “PBM E-score” value turn out when ACTAGGGC was run?
A: -0.0479

Q: Which “PBM E-score” value does the source give for AAAATCAT here?
A: -0.0452

Q: For AGCTAGCT, which “PBM E-score” value is on record?
A: 0.244

Q: Which “PBM E-score” value does the source give for CGCTTTTA here?
A: -0.0218

Q: With AGTAAGAG as the sequence, how does the “PBM E-score” value read?
A: -0.0249

Q: GGTGCAAC was tested. Which “PBM E-score” value did it give?
A: -0.13

Q: For CGAGTGCA, which “PBM E-score” value is on record?
A: 0.0846

Q: With GCACTAAA as the sequence, how does the “PBM E-score” value read?
A: 0.0452

Q: Which “PBM E-score” value does the source give for GAAAGGCA here?
A: -0.0231

Q: Which “PBM E-score” value does the source give for CTTTGTTC here?
A: 0.0376

Q: Which “PBM E-score” value does the source give for CACTAAAA here?
A: 0.256

Q: For GCGACCAA, which “PBM E-score” value is on record?
A: 0.248

Q: GGTCTTAA was tested. Which “PBM E-score” value did it give?
A: -0.301

Q: With GGTCAGGA as the sequence, how does the “PBM E-score” value read?
A: 0.244

Q: How did the “PBM E-score” value turn out when TATCAACA was run?
A: 0.0479

Q: With CAAAAAAC as the sequence, how does the “PBM E-score” value read?
A: 0.079

Q: For CCACCACG, which “PBM E-score” value is on record?
A: 0.00854

Q: How did the “PBM E-score” value turn out when CTCGATCC was run?
A: -0.0858

Q: Which “PBM E-score” value does the source give for ATTCCCAA here?
A: 0.0933

Q: For AAACCATC, which “PBM E-score” value is on record?
A: 0.103

Q: Which “PBM E-score” value does the source give for ACCTCACT here?
A: -0.0963

Q: For CAGGGTAC, which “PBM E-score” value is on record?
A: 0.235

Q: Which “PBM E-score” value does the source give for ATGAGCAA here?
A: 0.121

Q: Which “PBM E-score” value does the source give for ATCGAGCA here?
A: 0.0824

Q: For CATCTCAG, which “PBM E-score” value is on record?
A: 0.23

Q: How did the “PBM E-score” value turn out when ATATAGTC was run?
A: 0.196

Q: Which “PBM E-score” value does the source give for CAAAGGCA here?
A: -0.173

Q: Which “PBM E-score” value does the source give for AAGACTCA here?
A: -0.249

Q: With GCAGCGTA as the sequence, how does the “PBM E-score” value read?
A: -0.128

Q: How did the “PBM E-score” value turn out when ATGAGAGC was run?
A: 0.00785

Q: For CAATTCCA, which “PBM E-score” value is on record?
A: -0.0703

Q: How did the “PBM E-score” value turn out when CAATCCAC was run?
A: -0.0677

Q: For CAAGAGAG, which “PBM E-score” value is on record?
A: -0.0197

Q: For GCGGCCAA, which “PBM E-score” value is on record?
A: -0.133

Q: With ACCATCAC as the sequence, how does the “PBM E-score” value read?
A: -0.0188

Q: Which “PBM E-score” value does the source give for AGCCAGGA here?
A: -0.0522

Q: How did the “PBM E-score” value turn out when CACGATAC was run?
A: -0.129

Q: For CGCTACTC, which “PBM E-score” value is on record?
A: -0.0612

Q: How did the “PBM E-score” value turn out when ATGCGCAT was run?
A: 0.368

Q: For CAAAGAAA, which “PBM E-score” value is on record?
A: 0.0775

Q: Which “PBM E-score” value does the source give for GGACAAAA here?
A: 0.159

Q: With CCGCGCGG as the sequence, how does the “PBM E-score” value read?
A: 0.368

Source: the supplement of paper PMC3334620
